# Results reported in PubChem BioAssay (NCATS).
# Records with an inconclusive call do not appear. Entries that show only a call come without a potency. Activity calls are given as the source filed them. Calls come from the whole dose curve; as a rule, active = well fitted curve in the direction sought with a large enough effect; inconclusive = small, poorly fitted or top-dose-only effect, or another doubt; inactive = no such curve, though single readings can be large; an effect the other way counts as inactive or inconclusive.
# Tests used:
# [1] = biological target: Aldehyde dehydrogenase, mitochondrial (Homo sapiens) (UniProt P05091); assay: qHTS for Inhibitors of the Aldehyde Dehydrogenase Family (ALDH2) Primary screen (AID 2061308); conditions: ALDH2 enzyme inhibition qHTS, 1536-well; series mostly up to 56 µM; note: nearly all actives have a fitted effect of over 55% in size
# [2] = biological target: Retinaldehyde dehydrogenase 3 (Homo sapiens) (UniProt P47895); assay: qHTS for Inhibitors of the Aldehyde Dehydrogenase Family (ALDH1A3) Primary screen (AID 2061315); conditions: ALDH inhibition qHTS; series mostly up to 56 µM
Compound,Potency [1],Potency [2]
CC(C)(C)Cc1nnc(NC(=O)CSc2ccccc2)s1,inactive,inactive
Nc1ccc(-c2cccc3c(=O)cc(N4CCOCC4)oc23)cc1,inactive,inactive
Cc1ccc(NS(=O)(=O)c2ccc(N3CCCC3=O)cc2)cc1C,inactive,inactive
O=C1CCCC2CC(Nc3nc4ccccc4o3)CC(c3ccccc3)C12 (configuration not stated),inactive,inactive
O=S(=O)(c1ccc(O)c2ncccc12)N1CCCCC1,inactive,inactive
O=[S+]([O-])(c1ccc(OC(F)(F)F)cc1)N1CCN([S+](=O)([O-])c2ccc3c(c2)OCCO3)CC1,inactive,inactive
CC(=O)c1ccc(N2CCN(S(=O)(=O)c3ccc4c(c3)C(=O)OC4)CC2)cc1,inactive,inactive
COc1ccc(C(=O)N(Cc2ccccc2)Cc2ccccc2)cc1COc1ccc(NC(C)=O)cc1,inactive,inactive
C=C1C(O)C(O)C2(CC3C(C)=CCC4C(C)(CO)CCCC34C)OC2C1O (configuration not stated),inactive,inactive
Cc1cc2c(s1)c1cnn(Cc3ccc(F)cc3)c(=O)c1n2C,inactive,inactive
CC(C)CCC[C@@H](C)[C@H]1CC[C@H]2[C@@H]3CC=C4C[C@@H](OC(=O)NCCN(C)C)CC[C@]4(C)[C@H]3CC[C@]12C,inactive,inactive
Fc1ccc(-c2ccc(Nc3nc(-c4ccncc4)nc4ccccc34)cc2F)c(F)c1,inactive,inactive
Cc1csc(CNc2ncnc3ccc(-c4ccoc4)cc23)c1,inactive,inactive
O=C(COC(=O)CNC(=O)C1CCCCC1)Nc1ccccc1Cl,inactive,inactive
O=C(Nc1ccc(F)c(C(F)(F)F)c1)Nc1nnc(-c2ccncc2)o1,inactive,inactive
Cc1cnc(-c2ccccc2C(C)C)nc1N(C)Cc1ccc(-c2cccnc2)cc1,inactive,inactive
O=C(Nc1ccccn1)c1sc2ccc([N+](=O)[O-])cc2c1Cl,inactive,inactive
Cn1c2cc(Br)sc2c2cnn(Cc3ccccc3F)c(=O)c21,inactive,inactive
O=C(NCCCn1ccnc1)c1nn2c(C(F)(F)F)cc(-c3ccc(Br)cc3)nc2c1Cl,inactive,inactive
Cc1cc2c(s1)c(C#N)c(C(=O)NCc1ccccc1F)n2C,inactive,inactive
N#Cc1cccc(-c2ccc(NC(=O)c3cccs3)cn2)c1,inactive,inactive

Compound,Potency [1],Potency [2]
CC(C)c1ccccc1-c1ncc(F)c(NCc2ccc(-c3cccnc3)s2)n1,inactive,inactive
COc1cccc(-c2ccc(-c3nc4ccccc4c(=O)[nH]3)o2)c1,inactive,inactive
COc1ccc(C2=Nn3c(nnc3-c3ccccc3O)SC2)c(OC)c1,inactive,inactive
Cn1nnnc1Sc1ncnc2n[nH]c(-c3cccc(S(C)(=O)=O)c3)c12,inactive,inactive
COc1ccc(Nc2nc(C#N)nc(NC3CCCC3)n2)cc1,inactive,inactive
O=C(/C=C/c1ccccc1Br)NCCc1nc2ccccc2[nH]1,inactive,inactive
CC(C)Oc1ccc(CCNC(=O)c2cc3sccc3n2Cc2ccccc2)cc1OC(C)C,inactive,inactive
O=C(Nc1ccc(Cl)c(Cl)c1)Nc1nnc(-c2ccc(F)cc2)s1,inactive,inactive
FC(F)(F)c1cccc(N2CCN(C(=S)Nc3ccncc3)CC2)c1,inactive,inactive
N#Cc1ccc(CSc2nc3ncc(Br)cc3[nH]2)cc1,inactive,inactive
Cc1ccnc(NC(=S)N2CCCc3ccc(C(F)(F)F)cc32)c1,inactive,inactive
c1ccc(C2Nc3cccc4cccc(c34)N2)cc1,inactive,inactive
CN(C)c1cccc(NS(=O)(=O)c2ccc(NC(=O)Cc3ccc(Cl)c(Cl)c3)cc2)c1,inactive,inactive
C=C1C(=O)O[C@@H]2/C=C(\C)CC/C=C(/C=O)[C@H](OC)[C@@H](OC(=O)C(C)C)[C@@H]12,inactive,inactive
Cc1ccnc(NC(=S)N2CC3CN(c4ccc(Cl)cc4C(F)(F)F)CC3C2)c1 (configuration not stated),inactive,inactive
Cc1nc(NC2CCCCC2)c2nc(-c3ccccc3)n(CCCN3CCOCC3)c2n1,inactive,inactive
CN(Cc1ccco1)c1ncnc2ccc(-c3cccc(Cl)c3)cc12,inactive,inactive
CC(=O)Nc1sc2c(c1-c1ccc3nonc3c1)CCNC2,inactive,inactive
O=C1CN(S(=O)(=O)c2c(F)cccc2F)CCN1S(=O)(=O)c1ccc2c(c1)OCCO2,inactive,inactive
CCOC(=O)CC(=O)Nc1ncnc2c1C(c1ccccc1)c1c(ccc3ccccc13)O2 (configuration not stated),inactive,inactive
